Compound activity deposited in PubChem BioAssay by several laboratories.
Insulin prom up: MIN6 insulin promoter up-regulation; MIN6 insulin promoter-GFP reporter, high-content imaging; active compounds read high; z-score at 5 µM; 0.3% of 190,000 active;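 active = z-score above 3 at 5 µM with at least 500 cells counted in the well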
Autophagy mod: autophagy modulation, high-content screen | MEF GFP-LC3 puncta imaging; test concentration mostly 10 µM | calls only at 10 µM (by protocol) | 0.98% of 190,000 active;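 active = percentage of spot-positive cells more than 3 SD above its plate mean, without a fluorescence outlier flag or 80% toxicity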;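 note: spot-positive cell cutoff set from DMSO-treated cells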
Lmaj promast: Leishmania major promastigote growth inhibition; Leishmania major promastigotes, resazurin fluorescence viability; inhibition, % at 10 µM; 9% of 200,000 active; AID 1063; in the data active = inhibition above about 50%;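 note: promastigotes grown with compound for 44 hours at 28 °C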
Insulin prom inh: TRM-6 insulin promoter activity inhibition; AID 1273; 0.9% of 130,000 active; TRM-6 cells (human fetal islet line), insulin promoter-eGFP reporter, imaging; reporter expression induced with tamoxifen; inhibition, % at 2 µM;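 active = inhibition above the mean plus 3 SD, with well images judged a real hit on visual review, cut at about 60% in these data, passing the limit was not always enough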
HCT116 bCat-KO: beta-catenin-lacking colon tumor cell growth suppression. HCT116 beta-catenin knockout viability, CellTiter-Glo, 60 h; active compounds read low. viability, % at 10 µM. 1.5% of 140,000 active;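 active = viability at or under a set limit, the compound median less 4 SD, cut at about 6% in these data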;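 note: 0% = Hyamine 1622 control at 20 µM and 100% = untreated cell control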
HCT116 PTEN-null: growth suppressors of cells with PTEN tumor suppressor deletion; HCT116 PTEN-null viability, CellTiter-Glo, 60 h; active compounds read low; viability, % at 10 µM; 1.2% of 140,000 active;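 active = viability at or below a set limit, 4 SD under the median of all tested compounds, cut at about 3.7% in these data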;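 note: PTEN knockout HCT116 line with beta catenin targeted HCT116 as companion control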
An asterisk follows results filed as active; i = inactive; nt = not tested or not shown; + = active, no number. In the library only some 9.6% were active in any assay of this set; here they are far more common.

SMILES | Insulin prom up | Autophagy mod | Lmaj promast | Insulin prom inh | HCT116 bCat-KO | HCT116 PTEN-null
Cc1ccc(-c2cc3ccccc3nc2N2CCCC2)cc1 | -0.57 | i | 6.2 | 28.1 | 71.0 | 72.4
Cc1cc(Cl)ccc1NC(=S)N(CCCN1CCOCC1)Cc1cccs1 | nt | i | 21.2 | nt | 78.2 | 75.4
CCOC(=O)c1ccc(NC(=S)N(CCCN2CCCCC2)Cc2ccco2)cc1 | nt | i | 92.9* | -37.5 | 87.5 | 94.3
CC(C)C[C@H](NC(=O)c1nc[nH]c1C(=O)N1CCC(C)CC1)C(=O)OC(C)(C)C | -0.43 | nt | nt | nt | nt | nt
CC(C)N(CCNS(=O)(=O)c1ccc(Cl)cc1)C(C)C | -0.2 | i | 56.7* | -1.4 | 94.0 | 89.0
COC(=O)c1c(NC(=O)COC(=O)[C@@H](NS(=O)(=O)c2cccc(Cl)c2)C(C)C)sc2c1CCC2 | -0.78 | + | 28.7 | -15.4 | 83.1 | 89.2
CC1CCN(CCCOc2ccc(Br)cc2Cl)CC1 | -1.74 | i | 89.1* | nt | nt | nt
Cc1ccc(C(=O)N[C@@H](C)CN2C3=NC[C@H](C(C)C)N3C[C@H]2Cc2ccc(O)cc2)cc1Br | -0.36 | + | 7.8 | nt | nt | nt
O=[N+]([O-])c1ccccc1/C=N/Nc1nc(N2CCCC2)nc(N2CCCC2)n1 | 0.18 | i | 1.1 | 46.7 | nt | nt
NC(=O)CCS(=O)(=O)c1ccccc1 | -0.06 | i | -5.7 | nt | 80.0 | 94.1
O=C(Nc1ccccc1-c1nc2ccccc2s1)c1ccc(Br)o1 | nt | i | -1.3 | nt | 47.4 | 37.9
CCOC(=O)c1ccc(N=c2sc(C(=O)OC)cc(=O)n2CCCN2CCOCC2)cc1 | -0.16 | nt | 99.7* | nt | 6.0* | 7.7
CCN(CC)S(=O)(=O)c1cc(NC(=O)C(C)OC(=O)c2[nH]c(C)c(C(C)=O)c2C)ccc1C (centres undefined) | -0.22 | i | 94.7* | 25.6 | 64.3 | 82.0
Cc1cc(C)c(NC(=S)N(Cc2cccnc2)Cc2ccco2)c(C)c1 | 0.68 | i | 87.5* | 14.3 | 79.1 | 73.5
CN(CCOc1ccccc1)S(=O)(=O)c1ccc2oc3ccccc3c2c1 | 0.49 | i | 55.5* | 16.1 | 93.4 | 101.6
Cc1ccc(-c2nnnn2-c2ccc(C)cc2)cc1 | -0.72 | i | 33.4 | nt | nt | nt
CC1CN(CCOc2ccccc2-c2ccccc2)CC(C)O1 (centres undefined) | 1.05 | i | 6.8 | -7.1 | 74.4 | 82.0
CC1CCC(C(C)C)C(OC(=O)C[n+]2cc(-c3ccc(Cl)cc3)n3c2CCC3)C1 (centres undefined) | 0.22 | nt | nt | nt | nt | nt
COc1ccccc1OCC#CCSc1ncccn1 | 0.09 | i | -1.6 | nt | nt | nt
COc1ccc(C(=O)OC2CCN(c3ncc(C(F)(F)F)cc3Cl)CC2)cc1 | 0.25 | i | -4.1 | nt | 3.4* | 57.0
CCOc1ccc(NC(=S)N(Cc2ccc(Cl)cc2)Cc2ccco2)cc1 | -0.18 | i | 34.5 | nt | 75.9 | 79.2
Oc1ccc(Nc2nc(-c3ccc4ccccc4c3)cs2)cc1 | nt | + | 6.2 | -60.0 | 22.6 | 30.1
CCCCN(C(=O)CSc1nnc2ccccn12)c1c(N)n(Cc2ccccc2)c(=O)[nH]c1=O | 0.44 | i | 3.4 | nt | 91.6 | 92.3
CCc1cccc(CC)c1NC(=O)c1cc(CN2C(=O)c3ccccc3C2=O)ccc1OC | 0.51 | i | 88.1* | 22.1 | 96.0 | 93.7
CN(c1ccccc1)S(=O)(=O)c1ccc(NC(=S)Nc2ccccc2)cc1 | -0.42 | i | 92.7* | 25.8 | 95.8 | 96.1
SMILES | Insulin prom up | Autophagy mod | Lmaj promast | Insulin prom inh | HCT116 bCat-KO | HCT116 PTEN-null
Cc1ccc(S(=O)(=O)Oc2cccc(/C=N/Nc3ccc(C(=O)O)cc3)c2)cc1 | 0.27 | nt | nt | nt | nt | nt
CCc1cccc2c(C(=O)COC(=O)/C=C/c3ccc(O)c(OC)c3)c[nH]c12 | -0.38 | i | 98.9* | -155.6 | 41.3 | 27.1
Cc1ccccc1-c1ncc(CN2CCN(C3CCCC3)C(CCO)C2)cn1 (centres undefined) | 0.26 | i | 20.3 | nt | nt | nt
Cc1[nH]c2ccccc2c1SCC(=O)N1CCCc2ccccc21 | 1.92 | nt | 99.5* | nt | 91.2 | 94.9
O=C(NCc1ccco1)c1cc2ccccc2c(=O)o1 | 2.69 | i | 3.1 | 78.6* | 92.4 | 84.8
Nc1c(S(=O)(=O)c2cc(Cl)ccc2Cl)c2nc3ccccc3nc2n1CCN1CCOCC1 | 0.93 | i | 80.3* | 5.4 | 59.4 | 52.1
O=C(CN(c1ccccc1)S(=O)(=O)c1ccccc1)NCCSc1ccccn1 | 0.41 | i | -0.2 | nt | nt | nt
COC(=O)C(C)Sc1ccc2nnc(CCNS(=O)(=O)c3ccccc3)n2n1 (centres undefined) | 0.14 | i | -0.8 | nt | nt | nt
CCn1ncc(CN2CCCC(C(=O)c3cccc(OC(C)C)c3)C2)c1C (centres undefined) | 0.12 | i | 80.0* | nt | nt | nt
O=C(CN1CCc2ccccc21)NCc1ccccc1Cl | -0.17 | i | -4.5 | nt | 80.9 | 79.3
